Screening data (PubChem)
MPTP block – inhibitors of mitochondrial permeability transition pore; 360,000 tested, 1.4% active; inhibition, % at 10 µM; isolated mouse mitochondria, Ca2+ swelling absorbance, 30 min;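 active = inhibition of 50% or more, scaled per plate between neutral and stimulator controls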
FAS-TE inh – blocks the thioesterase domain of human fatty acid synthase. P49327. recombinant FAS-TE, OMFH fluorogenic substrate, fluorescence endpoint. inhibition, % at 15 µM. 360,000 tested, 0.67% active. AID 602261;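 active = compounds whose normalised, plate-corrected inhibition of enzyme fluorescence in the single-dose primary screen is 50% or more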
Target sequence (P49327 whole entry, looked up, the tested form may be a part): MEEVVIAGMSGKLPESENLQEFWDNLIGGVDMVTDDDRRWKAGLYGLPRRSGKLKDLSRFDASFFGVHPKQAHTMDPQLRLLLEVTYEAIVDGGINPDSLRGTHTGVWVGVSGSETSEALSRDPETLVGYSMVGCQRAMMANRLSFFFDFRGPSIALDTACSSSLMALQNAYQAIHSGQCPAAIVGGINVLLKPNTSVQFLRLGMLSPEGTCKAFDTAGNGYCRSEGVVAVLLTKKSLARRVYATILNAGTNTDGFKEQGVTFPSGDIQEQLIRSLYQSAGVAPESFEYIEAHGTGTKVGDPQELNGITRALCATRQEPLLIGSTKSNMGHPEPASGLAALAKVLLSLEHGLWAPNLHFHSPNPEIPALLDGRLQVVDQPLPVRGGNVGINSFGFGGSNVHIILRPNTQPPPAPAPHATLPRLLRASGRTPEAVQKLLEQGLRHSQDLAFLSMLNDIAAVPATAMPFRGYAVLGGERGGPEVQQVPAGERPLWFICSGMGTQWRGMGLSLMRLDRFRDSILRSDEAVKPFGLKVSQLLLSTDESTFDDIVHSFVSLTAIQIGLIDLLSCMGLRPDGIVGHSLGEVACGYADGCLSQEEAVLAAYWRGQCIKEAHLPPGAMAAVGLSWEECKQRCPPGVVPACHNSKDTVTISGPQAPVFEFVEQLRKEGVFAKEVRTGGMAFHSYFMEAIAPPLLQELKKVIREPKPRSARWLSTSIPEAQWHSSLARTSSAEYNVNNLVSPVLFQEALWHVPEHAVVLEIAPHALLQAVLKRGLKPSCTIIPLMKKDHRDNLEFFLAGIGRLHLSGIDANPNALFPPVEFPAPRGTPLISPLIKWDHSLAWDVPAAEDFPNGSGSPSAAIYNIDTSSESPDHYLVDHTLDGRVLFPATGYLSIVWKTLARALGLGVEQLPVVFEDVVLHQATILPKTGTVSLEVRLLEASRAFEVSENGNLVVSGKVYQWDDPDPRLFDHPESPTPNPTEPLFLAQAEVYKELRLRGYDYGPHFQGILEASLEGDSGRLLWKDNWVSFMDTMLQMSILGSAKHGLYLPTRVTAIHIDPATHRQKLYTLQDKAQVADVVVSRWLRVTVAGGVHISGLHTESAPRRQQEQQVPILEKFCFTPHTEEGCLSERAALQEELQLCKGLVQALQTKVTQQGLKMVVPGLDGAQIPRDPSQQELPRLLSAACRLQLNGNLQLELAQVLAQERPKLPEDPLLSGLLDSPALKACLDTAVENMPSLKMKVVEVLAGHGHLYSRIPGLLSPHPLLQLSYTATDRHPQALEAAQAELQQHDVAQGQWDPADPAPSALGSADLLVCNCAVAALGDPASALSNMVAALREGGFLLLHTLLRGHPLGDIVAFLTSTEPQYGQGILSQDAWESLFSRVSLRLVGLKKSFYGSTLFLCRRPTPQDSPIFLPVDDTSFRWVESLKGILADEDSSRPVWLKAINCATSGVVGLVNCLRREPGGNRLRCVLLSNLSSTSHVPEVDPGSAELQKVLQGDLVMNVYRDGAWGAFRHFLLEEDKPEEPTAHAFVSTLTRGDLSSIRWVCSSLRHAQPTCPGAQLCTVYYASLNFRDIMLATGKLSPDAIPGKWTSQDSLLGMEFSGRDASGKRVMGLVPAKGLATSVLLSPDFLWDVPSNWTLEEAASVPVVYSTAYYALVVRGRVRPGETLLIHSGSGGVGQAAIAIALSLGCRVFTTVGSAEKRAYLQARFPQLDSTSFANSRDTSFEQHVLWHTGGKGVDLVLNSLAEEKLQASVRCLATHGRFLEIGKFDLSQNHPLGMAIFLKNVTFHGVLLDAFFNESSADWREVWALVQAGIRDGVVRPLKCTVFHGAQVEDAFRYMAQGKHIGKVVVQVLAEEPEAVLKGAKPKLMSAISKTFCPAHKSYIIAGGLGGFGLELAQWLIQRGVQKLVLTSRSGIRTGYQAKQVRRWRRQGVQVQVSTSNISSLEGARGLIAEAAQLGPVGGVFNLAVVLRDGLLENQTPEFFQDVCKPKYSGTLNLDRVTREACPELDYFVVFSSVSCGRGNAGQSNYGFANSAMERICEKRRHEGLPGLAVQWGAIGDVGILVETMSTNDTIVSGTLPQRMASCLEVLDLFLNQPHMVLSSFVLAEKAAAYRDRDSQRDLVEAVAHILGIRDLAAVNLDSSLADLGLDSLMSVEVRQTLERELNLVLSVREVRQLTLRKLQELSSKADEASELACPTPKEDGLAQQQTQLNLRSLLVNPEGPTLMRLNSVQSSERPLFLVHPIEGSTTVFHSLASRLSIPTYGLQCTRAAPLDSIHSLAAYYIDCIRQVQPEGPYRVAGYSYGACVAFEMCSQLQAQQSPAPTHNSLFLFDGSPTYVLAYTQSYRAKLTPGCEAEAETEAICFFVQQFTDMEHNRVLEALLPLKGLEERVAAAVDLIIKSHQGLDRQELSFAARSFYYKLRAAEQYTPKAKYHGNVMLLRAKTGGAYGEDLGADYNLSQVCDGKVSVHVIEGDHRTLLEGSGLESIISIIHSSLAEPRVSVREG
rCAG RNA binder – binds r(CAG) RNA repeats | 370,000 tested, 1.3% active | AID 651821 | inhibition, % at 3 µM | r(CAG) RNA repeat, TO-PRO-1 dye displacement fluorescence;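 active = inhibition above the plate cutoff, the mean of all test compounds on that plate plus 3 SD, cut at about 35% in these data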;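 also: higher means more dye released from RNA so lower well fluorescence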
Myeloid diff MLP – promotes myeloid progenitor differentiation; calls only at 10 µM; 360,000 tested, 1% active; AID 624256; ER-HoxA9 myeloid progenitors, lysozyme-GFP differentiation, flow cytometry;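 active = normalized GFP-positive differentiation at or above the plate's own cutoff, the solvent-only control mean plus 3 SD; inconclusive = no clear call, values can overlap the other calls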;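 also: cells exposed to compound for four days before flow analysis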
NR3A LBD binder – modulates the human NR3A ligand-binding domain; NR3A LBD differential scanning fluorimetry, Tm shift; 0% = protein alone, 100% = glycine-bound protein; Tm shift relative to glycine control, % at 25 µM; 340,000 tested, 2.5% active;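 active = melting temperature shift of at least 10% of the positive control shift, at one fixed dose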
FAS-TE inh conf – confirmation of human fatty acid synthase thioesterase inhibitors; shares compounds with FAS-TE inh; recombinant FAS-TE, OMFH fluorogenic substrate, fluorescence; inhibition, % at 15 µM; 2,300 tested, 45% active;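 active = compounds inhibiting the enzyme by at least 50% at 15 µM in any one of the replicates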
Numbers stand for hits. The list is not random: actives were taken first. Their share in the collection is about 5.7%.

What do the screens show for `O=C(CN1C(=O)c2cccnc2Oc2ccc(Cl)cc21)NCCCc1ccccc1`?
MPTP block: inactive; FAS-TE inh: 55; rCAG RNA binder: inactive; Myeloid diff MLP: inactive; NR3A LBD binder: inactive; FAS-TE inh conf: inactive

Results for CCN(C(=O)COC(=O)c1cc([N+](=O)[O-])ccc1N1CCOCC1)c1ccccc1 ?
MPTP block: inactive; FAS-TE inh: 78; rCAG RNA binder: inactive; Myeloid diff MLP: inactive; NR3A LBD binder: inactive; FAS-TE inh conf: 71

Results for O=C(Nc1nc(-c2ccccc2)c(C(=O)c2ccccc2)s1)c1ccc(S(=O)(=O)N2CCCCC2)cc1 ?
MPTP block: inactive; FAS-TE inh: 86; rCAG RNA binder: inactive; Myeloid diff MLP: inactive; NR3A LBD binder: inactive; FAS-TE inh conf: inactive

How did S=c1[nH]nc(COc2ccccc2)n1/N=C/c1ccncc1 do in these assays?
MPTP block: inactive; FAS-TE inh: inactive; rCAG RNA binder: inactive; Myeloid diff MLP: inactive; NR3A LBD binder: inactive

How did COC(=O)[C@@H](Cc1ccccc1)N[C@H](/C=C/c1ccccc1)[C@@H](O)Cc1ccccc1 do in these assays?
rCAG RNA binder: inactive

What do the screens show for `COc1cccc(/C=C2\CC3(OC(=O)C4CCCC4)CCCN2C3)c1` (stereo not drawn)?
rCAG RNA binder: inactive

Results for Cc1ccc(C(=O)N/C(=C\c2cccc([N+](=O)[O-])c2)C(=O)Nc2cccc(C(=O)O)c2)cc1 ?
MPTP block: inactive; FAS-TE inh: 55.3; rCAG RNA binder: inactive; Myeloid diff MLP: inactive; NR3A LBD binder: inactive; FAS-TE inh conf: 59.8

How did C[C@@]12C(=O)Nc3ccc(Cl)cc3C(=O)N1[C@H]1c3cc(Cl)ccc3OC[C@@H]1[C@@H]2c1ccccc1 do in these assays?
MPTP block: inactive; FAS-TE inh: 77.4; rCAG RNA binder: inactive; Myeloid diff MLP: inactive; NR3A LBD binder: inactive; FAS-TE inh conf: inactive

Results for COc1ccc(C(=O)Nc2ccc3[nH]ccc3c2)cc1OC ?
MPTP block: inactive; FAS-TE inh: inactive; rCAG RNA binder: inactive; Myeloid diff MLP: inactive; NR3A LBD binder: inactive

Results for Cc1ccc2c(c1)-n1c(nc3ccccc3c1=O)C(CC(C)C)NC2=O (stereo not drawn) ?
rCAG RNA binder: inactive

What do the screens show for `Cc1ccc(NC(=O)c2cccc(S(=O)(=O)Nc3c(C)n(C)n(-c4ccccc4)c3=O)c2)cc1C`?
rCAG RNA binder: inactive; NR3A LBD binder: inactive

Results for COCCCn1cc(CN(C)C2CN(Cc3cn(CCCOC)nn3)S(=O)(=O)C2)nn1 (stereo not drawn) ?
MPTP block: inactive; FAS-TE inh: inactive; rCAG RNA binder: inactive; Myeloid diff MLP: inactive

What do the screens show for `Cc1ccc(NC(=O)/C(=C\c2ccccc2)NC(=O)/C=C/c2ccccc2)cc1`?
MPTP block: inactive; FAS-TE inh: 72.7; rCAG RNA binder: inactive; Myeloid diff MLP: inactive; NR3A LBD binder: inactive; FAS-TE inh conf: inactive

What do the screens show for `CC(=O)c1c(C)oc2ccc(N(C(=O)C3CCCCC3)S(=O)(=O)c3cc([N+](=O)[O-])ccc3C)cc12`?
MPTP block: inactive; FAS-TE inh: 80.0; rCAG RNA binder: inactive; Myeloid diff MLP: inactive; NR3A LBD binder: inactive; FAS-TE inh conf: inactive

What do the screens show for `Cc1cccc(Nc2nnc(-c3ccc(N4CCOCC4)c([N+](=O)[O-])c3)c3ccccc23)c1`?
MPTP block: inactive; FAS-TE inh: 82.3; rCAG RNA binder: inactive; Myeloid diff MLP: inconclusive; NR3A LBD binder: inactive; FAS-TE inh conf: inactive

What do the screens show for `CC1CCN(CCCCOc2ccc(Cl)cc2)CC1`?
MPTP block: inactive; FAS-TE inh: inactive; Myeloid diff MLP: inactive; NR3A LBD binder: inactive

What do the screens show for `O=[N+]([O-])c1ccc(/C=N/Nc2nc(N3CCCCC3)nc(N3CCCCC3)n2)cc1`?
MPTP block: inactive; FAS-TE inh: 54; rCAG RNA binder: inactive; Myeloid diff MLP: inactive; NR3A LBD binder: inactive; FAS-TE inh conf: inactive

What do the screens show for `Cc1ccccc1NC1=C(Cl)C(=O)OC1OC(=O)c1ccco1` (stereo not drawn)?
MPTP block: inactive; FAS-TE inh: 73.5; rCAG RNA binder: inactive; Myeloid diff MLP: inactive; NR3A LBD binder: inactive; FAS-TE inh conf: 86.8

How did CC1CCCN(C(=O)COC(=O)c2cc([N+](=O)[O-])ccc2N2CCOCC2)C1 (stereo not drawn) do in these assays?
MPTP block: inactive; FAS-TE inh: 81; rCAG RNA binder: inactive; Myeloid diff MLP: inactive; NR3A LBD binder: inactive; FAS-TE inh conf: 84

What do the screens show for `O=S(=O)(/N=C(\Sc1ccccc1)c1ccccc1)c1ccc(Cl)cc1`?
MPTP block: inactive; FAS-TE inh: 66; rCAG RNA binder: inactive; Myeloid diff MLP: inactive; NR3A LBD binder: inactive; FAS-TE inh conf: inactive

What do the screens show for `CCCCNC(=O)CNC(=S)N(Cc1cc(OC)c(OC)c(OC)c1)C1CCCC1`?
MPTP block: inactive; FAS-TE inh: inactive; rCAG RNA binder: inactive; Myeloid diff MLP: inactive; NR3A LBD binder: inactive

Results for CCOC(=O)C1CCN(C(=O)COC(=O)c2cc([N+](=O)[O-])ccc2N2CCOCC2)CC1 ?
MPTP block: inactive; FAS-TE inh: 70; rCAG RNA binder: inactive; Myeloid diff MLP: inactive; NR3A LBD binder: inactive; FAS-TE inh conf: 71

What do the screens show for `O=C(NCC1CCCO1)c1ccc(NS(=O)(=O)c2cccc([N+](=O)[O-])c2)cc1` (stereo not drawn)?
MPTP block: inactive; FAS-TE inh: inactive; rCAG RNA binder: inactive; Myeloid diff MLP: inactive; NR3A LBD binder: inactive

What do the screens show for `CCOC(=O)C1=CC[C@H]2c3c(c4ccccc4n3C)C(=O)C1N2C(=O)OC(C)(C)C`?
MPTP block: inactive; FAS-TE inh: 63.1; rCAG RNA binder: inactive; Myeloid diff MLP: inactive; NR3A LBD binder: inactive; FAS-TE inh conf: 46.1

How did O=C(COC(=O)CCNS(=O)(=O)c1cccs1)Nc1ccccc1 do in these assays?
MPTP block: inactive; FAS-TE inh: inactive; rCAG RNA binder: inactive; Myeloid diff MLP: inactive; NR3A LBD binder: inactive

How did C[C@H]1COc2cc(N3CCOCC3)ccc2S(=O)(=O)N1 do in these assays?
rCAG RNA binder: inactive

What do the screens show for `CC(=O)Nc1ccc(-c2csc(Nc3ncccn3)n2)cc1`?
MPTP block: inactive; FAS-TE inh: inactive; rCAG RNA binder: inactive; Myeloid diff MLP: inactive; NR3A LBD binder: inactive

Results for Cc1ccc(-c2nc3ccccc3[nH]2)s1 ?
MPTP block: inactive; FAS-TE inh: inactive; rCAG RNA binder: inactive; Myeloid diff MLP: inactive; NR3A LBD binder: inactive
